# Data reported in PubChem BioAssay (NCATS).
# Records with an inconclusive call do not appear. Active and inactive are the calls of the source. Calls come from the whole dose curve; as a rule, active = well fitted curve in the direction sought with a large enough effect; inconclusive = small, poorly fitted or top-dose-only effect, or another doubt; inactive = no such curve, though single readings can be large or run the other way.
# Test: Cytometric Cell-Based qHTS for Inhibitors of the mTORC1 Signaling Pathway in MEF (Tsc2-/-, p53-/-) Cells (AID 2660);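 note: Tsc2 and p53 null MEFs carrying empty vector with compound for 24 h; percent of cells above a phospho-rpS6 to PI ratio cutoff in each well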
# Conditions: mTORC1 pathway cytometry; series mostly up to 38.3 µM
# Source text: NIH Molecular Libraries Probe Production Centers Network [MLPCN]
# NIH Chemical Genomics Center [NCGC]
# Assay Submitter (PI): Blenis, John; Hoffman, Greg; Harvard University
# NCGC Assay Overview: The mammalian target of rapamycin (mTOR) is an intracellular serine/threonine kinase Aberrant regulation of mTOR signaling plays a causative role in a number of human diseases, including cancer, benign tumors such as lymphangioleiomyomatosis (LAM) and Tuberous Sclerosis Complex (TSC), and metabolic diseases such as diabetes and obesity. This project aims to identify inhibitors of ribosomal protein S6 (rpS6) phosphorylation. The phosphorylation of rpS6 is a key event downstream of mTOR activation. The assay uses a phospho-specific antibody of phospho-rpS6 to detect inhibitors of mTOR activation. Mutations in the Tsc1 and Tsc2 genes are the underlying genetic lesions responsible for TSC, causing constitutive activation of the mTORC1 pathway and leading to profound effects on cell metabolism. Aberrant metabolism in cancer has recently received significant attention as a target to develop therapeutic agents in the treatment of cancer.1 As Tsc2-/- cells have lost the ability to respond to energy and growth factor deprivation, these cells are unable to properly down regulate cellular biosynthetic processes in response to metabolic stress, and are thus extremely sensitive to glucose deprivation-induced death.2 A central goal of this project is to explore the unique cell survival and metabolic properties of cells with Tsc1 or Tsc2 by screening for compounds that selectively target the Tsc2-/- MEFs by screening both Tsc2-/- and WT MEF cell lines. We hope to better understand these aspects of TSC physiology in order to exploit them for therapeutic benefit.
# NCGC Acumen Assay Protocol Summary:
# For quantitative high throughput analysis of mTORC1 signaling, we developed a cell-based assay for immuno-fluorescence based detection of rpS6 phosphorylation on the Acumen Explorer that will be used a platform for the primary small molecule screen. Mouse embryonic fibroblasts (MEFs) are cultured in 1536-well plates using DMEM + 10% FBS. Twenty-four hrs after plating, test compounds (solubilized in DMSO) are delivered and incubated with the cells for 24 hrs at 37 degree Celsius. Following the incubation, media with compound is aspirated and the cells are fixed in 4% paraformaldehyde (PFA) containing PBS + 0.2% TX-100. Next, PFA is aspirated, cells are washed two times with PBS plus 0.2% TX-100 and the cells are blocked for 1 hr at room temperature (blocking buffer: LiCOR Blocking Buffer plus 0.2% TX-100). This is followed by aspiration and staining with Alexa-488 conjugated-phospho-rpS6 Ser235/236 antibody for 2 hours at room temperature (Cell Signaling Technology # 4803, 1:50 dilution in blocking buffer). Cells are washed two times with PBS plus 0.2% TX-100, and stained with 10 uM propidium iodide (PI) for 20-25 minutes for cell number measurement (1:500 dilution of Hoescht staining is also added for IN Cell imaging). The plates are scanned on the Acumen Explorer laser scanning instrument (TTP Labtech) using the 488nm laser for simultaneous excitation of the Alexa-488 and PI. The fluorescence emission from the Alexa-488 conjugated rpS6 phospho-235/236 antibody staining is selected using a […] band pass filter. Fluorescence emission from the PI stain is selected using a 575-640 nm band pass filter. The normalized phospho-S6 staining is calculated as the ratio of the integrated Alexa 488 intensity divided by the integrated PI intensity for the single concentration rapamycin control (7.5 nM) and DMSO columns. […] Inhibition of the pathway is defined based on the normalized phospho-S6 intensity in rapamycin treated cells. […]
row,Structure (SMILES),outcome
1,Cc1nn(-c2ccccc2)c(C)c1/C=N/N1CCN(Cc2ccccc2)CC1,inactive
2,Clc1ccc2c(c1)N=C(N1CCNCC1)c1ccccc1N2,inactive
3,N[C@@H](Cn1ccc(=O)c(O)c1)C(=O)O,inactive
4,CCN(CC)CCNC(=O)c1ccc(NS(C)(=O)=O)cc1,inactive
5,COc1ccccc1N1CCN(CCN2C(=O)CC3(CCCC3)CC2=O)CC1,inactive
6,NC(N)=NCCCCN=C(N)N,inactive
7,O=C1NC(c2cccc([N+](=O)[O-])c2)=CCN1c1ccccc1O,inactive
8,O=C1NC(=O)/C(=C/c2ccc3c(c2)OC(F)(F)O3)S1,inactive
9,CN(C)c1cc2c(Nc3ccc4c(cnn4Cc4ccccc4)c3)ncnc2cn1,inactive
10,Brc1ccc([C@H]2CN3CCSC3=N2)cc1,inactive
11,COC(=O)C1=CO[C@@H](O)[C@@H]2C(CO)=CC[C@H]12,inactive
12,O=[N+]([O-])c1ccc(-c2nc(-c3ccc(F)cc3)c(-c3ccncc3)[nH]2)cc1,inactive
13,Cn1cnc2c(NCc3ccccc3)nc(NCCO)nc21,inactive
14,C[N+](C)(C)CCO,inactive
15,Nc1ncnc2n[nH]c(Nc3ccc(F)cc3)c12,inactive
